These results are taken from PubChem BioAssay (EPA / NIEHS).

Results filed as inconclusive are left out. Active and inactive are the calls of the source. How the source made its calls, unless noted: active means hit-call score of the fitted dose curve at least 0.9, where 1 is the maximum; inactive means score below 0.9.

A short description of experiment [1]: ATG_TAL_CIS: Attagene CIS-FACTORIAL HepG2 Assay for human TAL Basal Promoter (AID 2282966).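 Further: background control endpoint measuring basal TAL promoter reporter mRNA not a specific factor.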 As to conditions: HepG2 Attagene cis-factorial TAL promoter reporter; actives raise or lower the signal. In outline:
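HepG2, transient MRTU transfection, 24 h compound exposure; RNA → oligo(dT) RT → PCR → 6-FAM primer extension → HpaI digest → CE fluorescence. Bidirectional curve fit vs DMSO. Background-control readout.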

A short description of experiment [2]: ATG_TGFb_CIS: Attagene CIS-FACTORIAL HepG2 Assay for human Transforming Growth Factor (TGF) (AID 2282967). As to conditions: HepG2 Attagene CIS TGFb reporter, mRNA transcription; actives raise or lower the signal. The procedure, abridged: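 HepG2 cells transiently transfected with cis-promoter-driven multiple reporter units measure endogenous TF activity; reporter mRNA quantified at 24 h by RT-PCR, FAM labeling, HpaI digestion and capillary electrophoresis. Bidirectional fit vs DMSO.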

The nature of experiment [3]: ATG_VDRE_CIS: Attagene CIS-FACTORIAL HepG2 Assay for human Vitamin D Receptor Element (VDRE) (AID 2282968). The following applies: HepG2 VDRE cis-reporter transcription, actives raise or lower the signal. In outline: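 Readout is VDRE-driven reporter mRNA reflecting endogenous factor activity in human HepG2 cells, sampled 24 h post-dose. Quantification used labelled RT-PCR products separated by capillary electrophoresis; bidirectional analysis relative to DMSO.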

In experiment [4] the target is X-box-binding protein 1 (Homo sapiens) (UniProt P17861). As to the kind of experiment: ATG_Xbp1_CIS: Attagene CIS-FACTORIAL HepG2 Assay for human X-box Binding Protein 1 (XBP1) (AID 2282972). The following applies: HepG2 XBP1 cis-element reporter, Attagene multiplex; actives raise or lower the signal. The procedure, abridged:
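Reporter transcripts were quantified by RT-PCR with fluorescent primer extension and capillary electrophoresis after 24 h chemical exposure. Cells: transiently transfected HepG2 carrying cis-regulated reporter constructs; data fitted bidirectionally relative to DMSO.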

Experiment [5] is described as follows: ATG_GAL4_TRANS: Attagene TRANS-FACTORIAL HepG2 Assay for GAL4 (Internal Marker) (AID 2282976; active means hit-call score of the fitted dose curve at least 0.9, where 1 is the maximum). The following applies: HepG2 Attagene TRANS GAL4 internal marker reporter. In outline: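 RT-PCR/capillary electrophoresis readout of reporter mRNA. HepG2, transient MRTU transfection (GAL4-UAS reporters), 24 h compound exposure. Background-control endpoint, positive direction vs DMSO baseline.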

Experiment [6] deals with Bile acid receptor (Homo sapiens) (UniProt Q96RI1). As to the kind of experiment: ATG_FXR_TRANS: Attagene TRANS-FACTORIAL HepG2 Assay for Farnesoid X Receptor (FXR) (AID 2282979; active means hit-call score of the fitted dose curve at least 0.9, where 1 is the maximum;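 further: hits raise reporter mRNA above DMSO so AC50 marks FXR activation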). The following applies: HepG2 Attagene TRANS FXR-GAL4 reporter transcription. In outline:
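Read-out: fluorescent reporter transcripts quantified by capillary electrophoresis after RT-PCR of total RNA. Source cells were HepG2 transiently carrying chimeric NR-GAL4 plus GAL4-UAS reporter units, dosed 24 h. Activity fitted upward relative to DMSO baseline.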

Experiment [7] deals with Oxysterols receptor LXR-beta (Homo sapiens) (UniProt P55055). As to the kind of experiment: ATG_LXRb_TRANS: Attagene TRANS-FACTORIAL HepG2 Assay for human Liver X Receptor beta (LXRb) (AID 2282981; active means hit-call score of the fitted dose curve at least 0.9, where 1 is the maximum). The following applies: HepG2 Attagene TRANS GAL4-LXRb reporter, mRNA. In outline:
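After 24 h chemical treatment of transfected HepG2 cells carrying exogenous NR-Gal4 chimeras, reporter mRNA was quantified by fluorescent RT-PCR and capillary electrophoresis; activity taken as increase over DMSO controls.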

The target in experiment [8] is Hepatocyte nuclear factor 4-alpha (Homo sapiens) (UniProt P41235). As to the kind of experiment: ATG_HNF4a_TRANS: Attagene TRANS-FACTORIAL HepG2 Assay for human Hepatocyte Nuclear Factor 4 alpha (HNF4a) (AID 2282982; active means hit-call score of the fitted dose curve at least 0.9, where 1 is the maximum). The following applies: HepG2 HNF4a transactivation reporter, mRNA readout. The procedure, abridged: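 Activity of an exogenous HNF4a–Gal4 fusion scored as induced GAL4-UAS reporter transcripts after 24 h chemical exposure of transfected human HepG2 cells. Read-out via RT-PCR with 6-FAM labelling and capillary electrophoresis; rise over DMSO baseline.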
Sequence of Hepatocyte nuclear factor 4-alpha (Homo sapiens) (P41235 whole entry, looked up, the tested form may be a part): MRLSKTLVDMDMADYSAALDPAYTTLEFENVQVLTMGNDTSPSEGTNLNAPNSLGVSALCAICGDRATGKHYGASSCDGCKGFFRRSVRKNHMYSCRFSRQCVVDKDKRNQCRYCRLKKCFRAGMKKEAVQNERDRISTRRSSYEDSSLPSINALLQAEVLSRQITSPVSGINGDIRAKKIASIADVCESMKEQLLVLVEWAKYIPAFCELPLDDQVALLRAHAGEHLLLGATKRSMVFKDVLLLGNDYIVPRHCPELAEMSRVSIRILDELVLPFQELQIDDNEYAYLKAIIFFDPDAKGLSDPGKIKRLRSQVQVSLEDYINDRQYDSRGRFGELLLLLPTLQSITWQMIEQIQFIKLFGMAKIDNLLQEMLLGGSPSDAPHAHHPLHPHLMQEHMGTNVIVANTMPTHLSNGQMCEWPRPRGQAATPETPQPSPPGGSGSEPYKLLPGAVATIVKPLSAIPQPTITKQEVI

Experiment [9] in a line: ATG_M_06_TRANS: Attagene TRANS-FACTORIAL HepG2 Assay for M06 Transcription Factor (Internal Marker) (AID 2282983; active means hit-call score of the fitted dose curve at least 0.9, where 1 is the maximum). As to conditions: HepG2 Attagene TRANS M06 internal marker reporter. In outline:
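Read-out: fluorescent reporter cDNA fragments resolved by capillary electrophoresis after RT-PCR and HpaI cut. Source cells were HepG2 carrying transfected multi-reporter GAL4 constructs, dosed 24 h. Increase over DMSO control analysed.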

Experiment [10] can be described thus: ATG_M_32_TRANS: Attagene TRANS-FACTORIAL HepG2 Assay for M32 Transcription Factor (Internal Marker) (AID 2282984; active means hit-call score of the fitted dose curve at least 0.9, where 1 is the maximum;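 further: transcript level of a background control reporter unit measured by RT-PCR and capillary electrophoresis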). As to conditions: HepG2 Attagene TRANS M32 internal marker reporter. In outline: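 Internal background reporter in transfected HepG2: after 24 h chemical exposure, RNA reverse-transcribed, reporter cDNA amplified, fluorescently labelled and HpaI-cut, then sized by capillary electrophoresis. Gain of signal fitted against DMSO control.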

Experiment [11] addresses Transcriptional activator Myb (Homo sapiens) (UniProt P10242). As to the kind of experiment: ATG_Myb_CIS: Attagene CIS-FACTORIAL HepG2 Assay for human Myeloblastosis (Myb) Proto-Oncogene Transcription Factor (AID 2282986). As to conditions: HepG2 Attagene CIS-FACTORIAL Myb reporter transcription; actives raise or lower the signal. The procedure, abridged:
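Using HepG2 liver cells bearing transiently transfected cis-promoter reporter constructs, the assay measures induction or loss of reporter mRNA after 24 hours of dosing. Detection used fluorescently labeled RT-PCR products separated by capillary electrophoresis.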

Experiment [12] concerns the target Glucocorticoid receptor (Homo sapiens) (UniProt P04150). As to the kind of experiment: ATG_GR_TRANS: Attagene TRANS-FACTORIAL HepG2 Assay for human Glucocorticoid Receptor (GR) (AID 2282978; active means hit-call score of the fitted dose curve at least 0.9, where 1 is the maximum;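 further: activators score as hits since higher reporter transcript over DMSO is fitted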). The following applies: HepG2 Attagene TRANS GR reporter, mRNA transcription. The procedure, abridged: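 Transiently transfected HepG2 cells express chimeric NR-GAL4 proteins acting on GAL4-UAS reporter units. Compounds are applied for 24 h. mRNA induction over DMSO is measured by capillary electrophoresis.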

Experiment [13] deals with Oxysterols receptor LXR-alpha (Homo sapiens) (UniProt Q13133). As to the kind of experiment: ATG_LXRa_TRANS: Attagene TRANS-FACTORIAL HepG2 Assay for human Liver X Receptor alpha (LXRa) (AID 2282980; active means hit-call score of the fitted dose curve at least 0.9, where 1 is the maximum). As to conditions: HepG2 Attagene TRANS reporter, LXRa transactivation. In outline:
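Read-out: reporter transcript levels by RT-PCR plus capillary electrophoresis, fluorescence intensity. Transiently transfected HepG2, exogenous NR-GAL4 chimera, GAL4-UAS reporters; 24 h compound exposure. Activity = increase over DMSO negative control.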

In experiment [14] the target is Nuclear respiratory factor 1 (Homo sapiens) (UniProt Q16656). As to the kind of experiment: ATG_NRF1_CIS: Attagene CIS-FACTORIAL HepG2 Assay for human Nuclear Respiratory Factor 1 (NRF1) Orphan Gene (AID 2282987). As to conditions: HepG2 NRF1 cis-element reporter, Attagene multiplex; actives raise or lower the signal. In outline:
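Reporter mRNA induction or loss in HepG2 cells after 24 h dosing; cis-regulated reporter constructs report endogenous transcription-factor activity. Quantified by RT-PCR/capillary electrophoresis fluorescence, DMSO-referenced.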

Experiment [15] has as its target Nuclear receptor subfamily 1 group I member 3 (Homo sapiens) (UniProt Q14994). As to the kind of experiment: ATG_CAR_TRANS: Attagene TRANS-FACTORIAL HepG2 Assay for human Constitutive Androstane Receptor (CAR) (AID 2282969; active means hit-call score of the fitted dose curve at least 0.9, where 1 is the maximum;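 further: activators raise reporter mRNA above DMSO so AC50 marks induction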). As to conditions: HepG2 Attagene TRANS-FACTORIAL CAR reporter. In outline: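 Signal is reporter mRNA induction relative to DMSO, measured 24 h after dosing by RT-PCR with fluorescent primer extension and capillary electrophoresis. Human HepG2 liver cells carried transiently transfected chimeric NR-Gal4/GAL4-UAS reporter constructs.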

Experiment [16] can be described thus: ATG_M_19_TRANS: Attagene TRANS-FACTORIAL HepG2 Assay for M19 Transcription Factor (Internal Marker) (AID 2282974; active means hit-call score of the fitted dose curve at least 0.9, where 1 is the maximum). The following applies: HepG2 Attagene TRANS-FACTORIAL M19 internal marker reporter. In outline:
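Multiplexed TRANS format: HepG2 liver cells bearing transient GAL4-UAS reporter units, chemical treatment 24 h, reporter transcripts quantified by RT-PCR plus capillary electrophoresis. DMSO defines baseline.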

Experiment [17] concerns the target Estrogen receptor (Homo sapiens) (UniProt P03372). As to the kind of experiment: ATG_ERa_TRANS: Attagene TRANS-FACTORIAL HepG2 Assay for human Estrogen Receptor alpha (ERa) (AID 2282970; active means hit-call score of the fitted dose curve at least 0.9, where 1 is the maximum). The following applies: HepG2 Attagene TRANS ERa GAL4 reporter, mRNA. In outline:
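Reporter mRNA induction after 24 hours, detected by fluorescent RT-PCR and capillary electrophoresis, gives the read-out. Cells are HepG2 transiently transfected with GAL4-UAS reporter transcription units responding to chimeric NR-Gal4. Activity is taken as gain of signal over DMSO baseline.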

Experiment [18] has as its target Nuclear receptor subfamily 4 group A member 2 (Homo sapiens) (UniProt P43354). As to the kind of experiment: ATG_NURR1_TRANS: Attagene TRANS-FACTORIAL HepG2 Assay for human Nuclear Receptor Related Protein 1 (NURR1) (AID 2282985; active means hit-call score of the fitted dose curve at least 0.9, where 1 is the maximum). As to conditions: HepG2 Attagene TRANS reporter, mRNA readout. The procedure, abridged:
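Reporter transcript induction, measured by RT-PCR with fluorescent labelling, HpaI digestion and capillary electrophoresis, after 24 hr dosing of human HepG2 cells transiently expressing an exogenous NR-Gal4 fusion with GAL4-UAS-driven reporters; DMSO as baseline.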

Sequence of Transcriptional activator Myb (Homo sapiens) (P10242 whole entry, looked up): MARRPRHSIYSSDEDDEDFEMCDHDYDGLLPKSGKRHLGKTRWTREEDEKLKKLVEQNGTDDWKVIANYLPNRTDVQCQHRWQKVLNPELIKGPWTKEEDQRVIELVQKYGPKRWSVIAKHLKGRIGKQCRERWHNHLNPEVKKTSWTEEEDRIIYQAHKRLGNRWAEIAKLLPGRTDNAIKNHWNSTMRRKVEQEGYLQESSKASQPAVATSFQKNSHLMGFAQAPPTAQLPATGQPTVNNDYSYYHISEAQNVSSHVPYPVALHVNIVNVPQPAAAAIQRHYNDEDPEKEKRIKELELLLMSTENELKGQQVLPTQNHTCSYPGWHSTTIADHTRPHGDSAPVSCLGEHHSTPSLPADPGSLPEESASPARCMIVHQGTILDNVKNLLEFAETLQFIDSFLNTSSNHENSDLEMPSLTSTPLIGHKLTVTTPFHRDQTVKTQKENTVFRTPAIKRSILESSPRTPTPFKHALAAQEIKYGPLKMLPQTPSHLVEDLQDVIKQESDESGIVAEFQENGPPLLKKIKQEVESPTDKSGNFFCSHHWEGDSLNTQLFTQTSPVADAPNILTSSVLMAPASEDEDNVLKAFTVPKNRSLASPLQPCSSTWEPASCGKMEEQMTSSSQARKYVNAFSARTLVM
Sequence of Oxysterols receptor LXR-beta (Homo sapiens) (P55055 whole entry, looked up, the tested form may be a part): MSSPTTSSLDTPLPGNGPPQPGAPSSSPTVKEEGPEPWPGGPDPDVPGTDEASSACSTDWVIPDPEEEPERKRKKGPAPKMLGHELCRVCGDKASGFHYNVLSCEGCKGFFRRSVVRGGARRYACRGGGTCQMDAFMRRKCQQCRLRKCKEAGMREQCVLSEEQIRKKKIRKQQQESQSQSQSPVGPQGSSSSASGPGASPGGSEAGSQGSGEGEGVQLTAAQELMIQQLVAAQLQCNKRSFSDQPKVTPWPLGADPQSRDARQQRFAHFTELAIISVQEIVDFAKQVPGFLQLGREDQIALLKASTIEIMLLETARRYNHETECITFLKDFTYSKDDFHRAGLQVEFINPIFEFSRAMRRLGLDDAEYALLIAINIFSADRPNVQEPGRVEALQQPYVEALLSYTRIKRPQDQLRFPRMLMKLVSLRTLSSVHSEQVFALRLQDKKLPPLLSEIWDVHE
Sequence of X-box-binding protein 1 (Homo sapiens) (P17861 whole entry, looked up): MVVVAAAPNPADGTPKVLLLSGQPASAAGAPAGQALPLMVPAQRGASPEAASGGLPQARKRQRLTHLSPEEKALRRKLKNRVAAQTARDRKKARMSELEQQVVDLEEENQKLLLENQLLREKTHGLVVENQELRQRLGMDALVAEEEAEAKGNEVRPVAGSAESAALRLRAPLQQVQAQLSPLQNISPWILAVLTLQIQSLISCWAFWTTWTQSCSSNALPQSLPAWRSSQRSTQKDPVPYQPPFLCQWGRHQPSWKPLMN
Sequence of Estrogen receptor (Homo sapiens) (P03372 whole entry, looked up, the tested form may be a part): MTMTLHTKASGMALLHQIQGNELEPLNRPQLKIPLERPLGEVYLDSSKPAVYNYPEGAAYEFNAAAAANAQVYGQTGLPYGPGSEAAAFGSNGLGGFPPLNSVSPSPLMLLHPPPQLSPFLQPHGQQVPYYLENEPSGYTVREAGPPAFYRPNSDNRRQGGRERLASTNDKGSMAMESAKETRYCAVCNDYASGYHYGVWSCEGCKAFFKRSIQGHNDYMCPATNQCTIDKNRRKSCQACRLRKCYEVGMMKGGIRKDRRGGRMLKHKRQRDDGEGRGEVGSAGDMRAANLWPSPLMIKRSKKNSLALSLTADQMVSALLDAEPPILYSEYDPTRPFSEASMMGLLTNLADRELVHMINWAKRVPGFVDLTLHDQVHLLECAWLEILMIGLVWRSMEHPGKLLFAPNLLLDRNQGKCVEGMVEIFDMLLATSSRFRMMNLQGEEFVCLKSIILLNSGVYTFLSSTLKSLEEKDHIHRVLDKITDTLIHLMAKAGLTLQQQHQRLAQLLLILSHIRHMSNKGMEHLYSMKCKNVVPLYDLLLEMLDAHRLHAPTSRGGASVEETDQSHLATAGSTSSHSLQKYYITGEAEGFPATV
Sequence of Nuclear receptor subfamily 1 group I member 3 (Homo sapiens) (Q14994 whole entry, looked up, the tested form may be a part): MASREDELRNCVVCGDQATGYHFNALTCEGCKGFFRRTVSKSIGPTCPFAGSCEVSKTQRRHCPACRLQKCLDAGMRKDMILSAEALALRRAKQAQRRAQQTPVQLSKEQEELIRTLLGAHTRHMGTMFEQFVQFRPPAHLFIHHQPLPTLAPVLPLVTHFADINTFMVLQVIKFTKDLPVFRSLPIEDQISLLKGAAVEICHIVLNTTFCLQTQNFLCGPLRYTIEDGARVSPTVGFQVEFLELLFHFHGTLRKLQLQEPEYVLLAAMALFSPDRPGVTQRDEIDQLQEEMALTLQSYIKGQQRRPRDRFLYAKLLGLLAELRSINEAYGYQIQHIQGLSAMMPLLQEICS
Sequence of Nuclear receptor subfamily 4 group A member 2 (Homo sapiens) (P43354 whole entry, looked up, the tested form may be a part): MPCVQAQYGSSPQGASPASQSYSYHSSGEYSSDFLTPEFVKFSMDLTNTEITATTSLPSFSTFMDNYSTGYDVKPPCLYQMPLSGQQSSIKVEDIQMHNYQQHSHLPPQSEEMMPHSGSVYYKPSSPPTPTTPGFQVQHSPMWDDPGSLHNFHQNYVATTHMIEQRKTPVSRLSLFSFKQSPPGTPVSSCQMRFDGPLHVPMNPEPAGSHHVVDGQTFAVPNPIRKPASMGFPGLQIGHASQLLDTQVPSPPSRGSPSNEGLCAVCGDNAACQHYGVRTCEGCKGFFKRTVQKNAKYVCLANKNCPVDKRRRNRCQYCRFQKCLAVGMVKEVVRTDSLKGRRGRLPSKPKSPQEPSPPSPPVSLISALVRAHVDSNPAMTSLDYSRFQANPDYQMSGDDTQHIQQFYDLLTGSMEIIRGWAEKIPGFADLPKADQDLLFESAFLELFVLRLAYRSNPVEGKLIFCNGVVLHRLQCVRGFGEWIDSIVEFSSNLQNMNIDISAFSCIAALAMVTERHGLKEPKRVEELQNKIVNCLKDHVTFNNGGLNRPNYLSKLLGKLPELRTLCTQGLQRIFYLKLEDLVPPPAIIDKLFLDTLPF
Sequence of Bile acid receptor (Homo sapiens) (Q96RI1 whole entry, looked up, the tested form may be a part): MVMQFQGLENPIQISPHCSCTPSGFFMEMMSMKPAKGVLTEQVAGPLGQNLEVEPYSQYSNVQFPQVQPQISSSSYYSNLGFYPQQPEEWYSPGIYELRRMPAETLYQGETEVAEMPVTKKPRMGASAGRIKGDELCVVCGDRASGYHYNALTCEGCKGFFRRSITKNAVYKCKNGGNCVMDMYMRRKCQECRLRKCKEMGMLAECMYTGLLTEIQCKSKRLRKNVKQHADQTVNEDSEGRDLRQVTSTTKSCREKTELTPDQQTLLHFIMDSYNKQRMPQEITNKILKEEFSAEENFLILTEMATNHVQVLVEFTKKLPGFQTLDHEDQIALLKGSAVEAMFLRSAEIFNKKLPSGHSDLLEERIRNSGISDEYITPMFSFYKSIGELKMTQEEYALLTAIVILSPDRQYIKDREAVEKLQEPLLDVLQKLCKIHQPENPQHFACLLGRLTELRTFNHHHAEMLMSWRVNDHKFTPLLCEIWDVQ
Sequence of Nuclear respiratory factor 1 (Homo sapiens) (Q16656 whole entry, looked up): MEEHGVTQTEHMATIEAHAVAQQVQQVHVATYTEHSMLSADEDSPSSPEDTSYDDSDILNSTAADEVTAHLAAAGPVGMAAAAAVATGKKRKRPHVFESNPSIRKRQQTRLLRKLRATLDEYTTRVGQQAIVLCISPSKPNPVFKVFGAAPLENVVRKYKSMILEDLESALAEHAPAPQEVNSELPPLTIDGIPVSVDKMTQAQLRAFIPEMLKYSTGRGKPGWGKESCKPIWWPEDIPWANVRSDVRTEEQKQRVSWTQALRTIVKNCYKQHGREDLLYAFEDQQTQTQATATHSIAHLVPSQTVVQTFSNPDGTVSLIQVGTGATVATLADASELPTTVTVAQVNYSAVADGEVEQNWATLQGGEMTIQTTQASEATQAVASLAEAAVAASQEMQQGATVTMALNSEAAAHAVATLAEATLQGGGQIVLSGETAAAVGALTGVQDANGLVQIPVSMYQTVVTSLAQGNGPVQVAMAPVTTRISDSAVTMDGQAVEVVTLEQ
Sequence of Oxysterols receptor LXR-alpha (Homo sapiens) (Q13133 whole entry, looked up, the tested form may be a part): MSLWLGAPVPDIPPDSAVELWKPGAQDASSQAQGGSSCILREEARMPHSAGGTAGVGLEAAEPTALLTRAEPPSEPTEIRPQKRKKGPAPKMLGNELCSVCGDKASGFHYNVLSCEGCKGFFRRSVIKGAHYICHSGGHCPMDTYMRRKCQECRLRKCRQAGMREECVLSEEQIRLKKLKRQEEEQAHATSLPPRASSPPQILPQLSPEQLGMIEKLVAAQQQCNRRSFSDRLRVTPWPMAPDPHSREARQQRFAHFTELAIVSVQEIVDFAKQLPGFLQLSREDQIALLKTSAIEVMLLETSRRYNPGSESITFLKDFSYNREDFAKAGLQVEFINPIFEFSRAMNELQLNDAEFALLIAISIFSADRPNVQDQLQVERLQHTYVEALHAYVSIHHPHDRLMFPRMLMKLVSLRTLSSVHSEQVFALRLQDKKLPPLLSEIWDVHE

Consider `CC(C)(Oc1ccc(CCNC(=O)c2ccc(Cl)cc2)cc1)C(=O)O`, for which the compound was called inactive in [1], in experiment [2], in [3], in [4], in experiment [5] and in [6]. In addition, the call in [7], in [8], in [9], in [10] and in experiment [11] was inactive.
The term AC50 denotes the midpoint of the concentration-response curve, whichever way the signal moves. Turning to `Cc1ccc(C(=O)c2cc(O)c(O)c([N+](=O)[O-])c2)cc1`, the outcome in experiment [1], in [2], in [3], in experiment [4], in [13] and in [7] was inactive. Further, the compound was classed as inactive in experiment [8], in experiment [9], in experiment [10], in experiment [11] and in experiment [14]. For the same compound, the AC50 in experiment [12] was 144 µM (active).
Turning to `CN(C)C(=N)N=C(N)N`, the compound was classed as inactive in [1], in experiment [2], in [15], in experiment [4], in experiment [16] and in experiment [5]. In addition, the compound was classed as inactive in experiment [9], in [10] and in experiment [11].
On to `OCCCCCO`, for which the outcome in [1], in experiment [2], in experiment [15], in [4], in [13] and in experiment [7] was inactive. Moreover, the compound was classed as inactive in experiment [9], in experiment [10], in experiment [11] and in experiment [14]. Besides, in experiment [17], the AC50 was 76.1 µM (active).
On to `O=C(Cl)c1cccc(C(=O)Cl)c1`, for which the result in experiment [1], in experiment [2], in experiment [3], in experiment [4], in [5] and in experiment [8] was inactive. For the same compound, the compound was classed as inactive in experiment [10], in experiment [18], in experiment [11] and in experiment [14].
Take `CCCCCCCCCCCCCC(=O)O`: the result in [1], in experiment [2], in experiment [3], in experiment [4], in experiment [5] and in experiment [6] was inactive. In addition, the call in experiment [8], in experiment [9], in experiment [10], in experiment [18], in experiment [11] and in [14] was inactive.
For `C=C[C@@H](C)CCC=C(C)C`, the result in [1], in [2], in [3], in experiment [4], in experiment [13] and in [7] was inactive. Besides, the compound was called inactive in experiment [9], in experiment [10], in experiment [18], in experiment [11] and in [14].
For `O=C=NC1CCC(CC2CCC(N=C=O)CC2)CC1` (configuration not stated), the AC50 in experiment [1] is 26.8 µM (active); in [2], 59.2 µM (active); in experiment [3], 37.5 µM (active); in experiment [4], 85.1 µM (active). In addition, the result in experiment [12], in [13], in experiment [9], in experiment [11] and in experiment [14] was inactive.
As for `CC(=O)[O][Al][O]C(C)=O`, the result in experiment [1], in experiment [2], in experiment [3], in experiment [4], in experiment [5] and in experiment [13] was inactive. Further, the call in experiment [9], in experiment [18], in [11] and in experiment [14] was inactive.
On to `CN(CCOc1ccc(CC2SC(=O)NC2=O)cc1)c1ccccn1` (configuration not stated), for which the compound was called inactive in experiment [1], in [2], in [15], in [17], in experiment [4] and in [16]. Also, the compound was classed as inactive in experiment [6], in experiment [13], in experiment [7], in [10], in experiment [18] and in experiment [11]. Moreover, in experiment [14], the call was inactive.
Turning to `O=C1CCc2ccccc2O1`, the call in experiment [1], in [2], in experiment [3], in [4], in experiment [5] and in experiment [8] was inactive. In addition, the result in experiment [9], in experiment [18] and in [11] was inactive.
In the case of `OCc1cccnc1`, the call in experiment [1], in [2], in experiment [15], in [17], in [4] and in [16] was inactive. Also, the compound was called inactive in experiment [6], in experiment [8], in experiment [10], in experiment [18] and in [11].
On to `CC(=O)C(=O)O`, for which the compound was classed as inactive in experiment [1], in experiment [2], in [3], in experiment [4], in experiment [5] and in experiment [8]. Moreover, the outcome in experiment [9], in experiment [11] and in [14] was inactive.
